“And” between values parts separate entries of the source, which are not always exact repeats. Equal values may be shown once. Records with an inconclusive call do not appear. Where a call stands in place of a potency, no number is given. The source made the active and inactive calls. Calls come from the whole dose curve; as a rule, active = well fitted curve in the direction sought with a large enough effect; inconclusive = small, poorly fitted or top-dose-only effect, or another doubt; inactive = no such curve, though single readings can be large; an effect the other way counts as inactive or inconclusive.
Assay: qHTS of pediatric cancer cell lines to identify multiple opportunities for drug repurposing: Primary screen for NB-EBc1 cells (AID 1347095)
Settings: NB-EBc1 neuroblastoma viability, CellTiter-Glo luminescence, 48 h; series mostly up to 46 µM
Procedure, shortened: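 Following a 5-hour attachment period, cells at 500-1,000/well received compounds and were cultured for 48 hours. CellTiter-Glo was added and luminescence read to estimate viable, metabolically active cells.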
Potency is the fitted concentration of half-maximal effect.

Compound	Potency
CS(=O)(=O)Nc1ccc([N+](=O)[O-])cc1Oc1ccccc1	inactive
Cn1c(=O)c2c(ncn2C)n(C)c1=O	inactive
Nc1nnc(-c2cccc(Cl)c2Cl)c(N)n1	inactive
CC(=O)OCC(CCn1cnc2cnc(N)nc21)COC(C)=O	inactive
CN(Cc1cnc2nc(N)nc(N)c2n1)c1ccc(C(=O)N[C@@H](CCC(=O)O)C(=O)O)cc1	106 nM (active) and 187 nM (active)
CC(C)C(=O)Nc1ccc([N+](=O)[O-])c(C(F)(F)F)c1	inactive
CN1CCN(CCCN2c3ccccc3Sc3ccc(Cl)cc32)CC1	inactive
CC[C@@]1(O)C(=O)OCc2c1cc1n(c2=O)Cc2cc3c(CN(C)C)c(O)ccc3nc2-1	47.3 nM (active) and 26.4 nM (active)
O=C1Cc2cc(CCN3CCN(c4nsc5ccccc45)CC3)c(Cl)cc2N1	inactive
CN1CCC(=C2c3ccccc3CC(=O)c3sccc32)CC1	inactive
CC(C)(C)C(=O)Oc1ccc(S(=O)(=O)Nc2ccccc2C(=O)NCC(=O)O)cc1	inactive
CC#C[C@]1(O)CC[C@H]2[C@@H]3CCC4=CC(=O)CCC4=C3[C@@H](c3ccc(N(C)C)cc3)C[C@@]21C	526 nM (active)
CC1(C)O[C@H]2CC(=O)OC[C@]23[C@H]2CC[C@@]4(C)[C@H](c5ccoc5)OC(=O)[C@H]5O[C@]54[C@]2(C)C(=O)C[C@@H]13	inactive
Clc1ccc2c(c1)C(N1CCNCC1)=Nc1ccccc1O2	inactive
CN(C)C(=N)N=C(N)N	inactive
Cn1ccc2cc3c(cc21)CCN3C(=O)Nc1cccnc1	inactive
CC[N+](CC)(CC)CCOc1cccc(OCC[N+](CC)(CC)CC)c1OCC[N+](CC)(CC)CC	inactive
Clc1ccc2nsnc2c1NC1=NCCN1	inactive

Assay: qHTS of pediatric cancer cell lines to identify multiple opportunities for drug repurposing: Primary screen for U-2 OS cells (AID 1347096); note: nearly all actives have a fitted effect of over 50% in size
Settings: U-2 OS viability, CellTiter-Glo luminescence, 48 h; series mostly up to 46 µM
Procedure, shortened: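 Cells (500-1,000/well) rested 5 h, then received compounds for 48 h; metabolically active cells were measured by CellTiter-Glo luminescence. Final concentrations spanned up to 46 µM (MIPE, 11-point) or 0.59 nM-46 µM (NPC, 8-point) in primary screens, 11-point in follow-ups.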

Compound	Potency
C[C@@H]1CC(=O)NN=C1c1ccc(NN=C(C#N)C#N)cc1	inactive
CS(=O)(=O)Nc1ccc([N+](=O)[O-])cc1Oc1ccccc1	inactive
CS(=O)(=O)CCNCc1ccc(-c2ccc3ncnc(Nc4ccc(OCc5cccc(F)c5)c(Cl)c4)c3c2)o1	18700 nM (active)
CC(C)NCC(O)c1ccc(O)c(O)c1 (centres undefined)	inactive
CC(C)C(=O)Nc1ccc([N+](=O)[O-])c(C(F)(F)F)c1	inactive
CN1CCN(CCCN2c3ccccc3Sc3ccc(Cl)cc32)CC1	inactive
Cc1cnc(C(=O)NCCc2ccc(S(=O)(=O)NC(=O)NC3CCCCC3)cc2)cn1	inactive
CCOC(=O)Nc1ccc(NCc2ccc(F)cc2)nc1N	inactive
O=C1Cc2cc(CCN3CCN(c4nsc5ccccc45)CC3)c(Cl)cc2N1	inactive
Cc1ccc(-c2cc(C(F)(F)F)nn2-c2ccc(S(N)(=O)=O)cc2)cc1	inactive
CC(C)(C)C(=O)Oc1ccc(S(=O)(=O)Nc2ccccc2C(=O)NCC(=O)O)cc1	inactive
CC#C[C@]1(O)CC[C@H]2[C@@H]3CCC4=CC(=O)CCC4=C3[C@@H](c3ccc(N(C)C)cc3)C[C@@]21C	935 nM (active)
Clc1ccc(C(c2ccccc2Cl)C(Cl)Cl)cc1 (centres undefined)	inactive
Cn1ccc2cc3c(cc21)CCN3C(=O)Nc1cccnc1	inactive
CN(CCOc1ccc(NS(C)(=O)=O)cc1)CCc1ccc(NS(C)(=O)=O)cc1	inactive
Clc1ccc2nsnc2c1NC1=NCCN1	inactive

— PubChem BioAssay (NCATS)
